# Experimental data reported in ChEMBL document CHEMBL4513146, “CO-ADD screening of Karazin Kharkiv National University (Ukraine) compounds”.
# Entries with a potency or affinity are not part of this list.
# Legend:
# Staphylococcus aureus = conditions: Concentration 32 ug.mL-1;; ASSAY_TEST Inhibition of Bacterial Growth; detection method Absorption (OD600); MEDIA CAMHB; plate type 384well; NBS; CORNING #3640; time 18 hr
# Escherichia coli = conditions: Concentration 32 ug.mL-1;; ASSAY_TEST Inhibition of Bacterial Growth; detection method Absorption (OD600); MEDIA CAMHB; plate type 384well; NBS; CORNING #3640; time 18 hr
Structure (SMILES),Inhibition (Staphylococcus aureus) [%],Inhibition (Escherichia coli) [%]
COc1cccc(-n2ccn3c(SCC(=O)Nc4ccc(C(C)C)cc4)nnc3c2=O)c1,0.38,-24.97
Cc1cc(C)cc(Nc2nc(C)cc3nn(CC(=O)Nc4ccc(Cl)cc4)c(=O)n23)c1,-9.56,0.58
Cc1ccc(CN(c2ccc(C(C)C)cc2)S(=O)(=O)c2cccn3cnnc23)cc1,21.94,4.59
COc1ccc(NC(=O)c2ccc3nn(CC(=O)N4CCN(c5ccccc5)CC4)c(=O)n3c2)cc1,2.28,-9.19
CCOC(=O)C1CCCN(C(=O)Cn2nc3n(CC(C)C)c(=O)c4sccc4n3c2=O)C1 (centres undefined),-2.49,-6.05
O=C(Cn1nc2nc(Nc3ccc(F)cc3)ccn2c1=O)N1CCOCC1,9.39,-3.26
Cc1cc2nn(CC(=O)Nc3ccc(F)cc3Cl)c(=O)n2c(Nc2ccccc2C)n1,-3.09,-11.67
Cc1ccccc1-c1noc(Cn2nc3ccc(-c4ccccc4)nn3c2=O)n1,-12.29,-7.81
CCc1nnc2c(S(=O)(=O)N(Cc3cc(F)cc(F)c3)c3ccc(F)cc3)cccn12,-5.33,-11.24
Cc1cccc(N(Cc2cccc(F)c2)S(=O)(=O)c2cccn3c(C)nnc23)c1,20.9,-1.19
CCCCn1c(=O)c2sccc2n2c(=O)n(CC(=O)c3ccc(C)cc3C)nc12,-3.74,-4.86
COc1ccc(NC(=O)Cn2nc3c(SC4CCCCC4)nccn3c2=O)cc1OC,4.77,-3.78
COc1ccccc1CNC(=O)CSc1nnc2c3cc(-c4ccc(C)cc4)nn3ccn12,-5.58,-8.49
COc1cccc(Oc2nccn3c(=O)n(CC(=O)Nc4ccc(OC)c(OC)c4)nc23)c1,15.47,-2.07
Cc1cc2nn(CC(=O)N3CCCc4ccccc43)c(=O)n2c(Nc2ccc(F)cc2)n1,6.5,-0.15
CC(=O)c1ccc(NC(=O)Cn2nc3ccc(Sc4ccccc4)nn3c2=O)cc1,5.54,-7.82

Structure (SMILES),Inhibition (Staphylococcus aureus) [%],Inhibition (Escherichia coli) [%]
O=S(=O)(c1cccn2c(SCc3c(F)cccc3Cl)nnc12)N1CCCC1,5.67,0.4
CCC(Sc1nnc2c(=O)n(-c3cccc(OC)c3)ccn12)C(=O)Nc1cc(F)ccc1F (centres undefined),3.22,-7.17
Cc1ccc2c(c1)N(C(=O)Cn1nc3ccc(Sc4ccccc4)nn3c1=O)CCO2,5.63,2.06
CC(C)c1nnc2c(SCC(=O)Nc3ccc(Br)cc3F)nc3ccccc3n12,6.04,-1.36
COc1cc(OC)c(NC(=O)Cn2nc3c4c5c(sc4ncn3c2=O)CC(C)CC5)cc1Cl (centres undefined),7.09,1.97
Cc1ccc(-c2cc3c4nn(CC(=O)Nc5ccc(F)cc5)c(=O)n4ccn3n2)cc1C,-6.62,-8.95
O=c1c2sccc2n2c(=O)n(Cc3ccc(Cl)cc3)nc2n1Cc1cccs1,-8.27,-9.25
Cc1cc(C)cc(Nc2nc(C)cc3nn(CC(=O)Nc4cc(F)ccc4F)c(=O)n23)c1,10.55,0.49
COc1ccc(-c2cc3c4nn(CC(=O)Nc5c(C)cccc5C)c(=O)n4ccn3n2)cc1,3.68,-1.14
CCOC(=O)c1ccccc1NC(=O)Cn1nc2c3cc(-c4ccc(Cl)cc4)nn3ccn2c1=O,7.33,2.34
Cc1ccc(Cl)cc1NC(=O)CSc1nnc2ccc(C(=O)Nc3cccc(F)c3)cn12,14.11,0.94
COc1ccccc1-n1ccn2c(SCc3ccccc3Cl)nnc2c1=O,15.04,-4.4
O=S(=O)(c1ccc2nncn2c1)N(Cc1cc(F)cc(F)c1)c1cc(F)cc(F)c1,-5.61,-4.65
O=c1c2nnc(SCc3ccc(F)cc3)n2ccn1-c1ccc(Br)cc1,3.87,-5.68
Cc1ccc(NC(=O)Cn2nc3ccc(-c4ccc(Cl)cc4)nn3c2=O)cc1,0.77,-0.85
Cc1ccc(NC(=O)Cn2nc3c4cc(-c5ccc(Cl)cc5)nn4ccn3c2=O)cc1C,10.49,3.51
